# HCV inh: blocks hepatitis C virus; Huh7.5.1 HCVcc-Cre infection, luciferase reporter, 44 h; Potency, µM (top dose mostly 41.8 µM), without a hit: at the top dose activity change, negative = inhibition, most hits filed as inhibitors; actives 3.4% (n = 340,000); active means well fitted inhibition curve with a large enough effect; inconclusive means small, poorly fitted or top-dose-only effect, or another doubt; inactive means no such curve, though single readings can be large or run the other way; further: potency means the concentration at half of the fitted maximal effect
#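 After 44 h co-culture of compound, cells and HCVcc-Cre (~0.5 moi), substrate is added for 15 min at room temperature and luciferase measured over 15 sec. Cells were seeded at 1,000/well and pre-cultured 4 h.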
# HCMV inh: blocks human cytomegalovirus replication; actives 4.5% (n = 410,000); activity change, negative = inhibition, % at 57.5 µM; HFF cells, HCMV-luciferase reporter, 72 h; hits give low values; in the data active means activity change below about -60%; inconclusive means no clear call, values can overlap the other calls; inactive means above about -39%
#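 Two compound doses tested in HFFs infected with HCMV-luciferase, MOI 1 PFU/cell, 72 h at 37C. Lysate luminescence read with OneGlo; data normalized against buffer-only and 10uM Salinomycin inhibitor controls.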
# MARV entry inh: blocks Marburg virus binding to or entry into cells | Marburg virus pseudotyped entry inhibition, cell reporter | Potency, µM (titrated, usually from 37.8 µM), for inactives: at the highest dose activity change, negative = inhibition, usual class: inhibitors | actives 1.8% (n = 300,000); calls by dose curve; tested in HEK293 cells; further: potency means the concentration at half of the fitted maximal effect
# LASV entry inh: blocks Lassa virus binding to or entry into cells; Potency, µM (top dose mostly 37.9 µM), for the others: top-dose activity change, negative = inhibition, most hits filed as inhibitors; AID 540256; actives 1.2% (n = 300,000); Lassa virus pseudotype entry inhibition, cell reporter; calls by dose curve; tested in HEK293 cells; further: potency means the concentration at half of the fitted maximal effect; nearly all actives have a fitted effect of over 50% in size
# FMDV inh: blocks foot and mouth disease virus; FMDV antiviral cell-based qHTS; Potency, µM (series often up to 57.9 µM), for inactives: at the top dose activity change, negative = inhibition, most hits filed as inhibitors; actives 1.2% (n = 410,000); AID 1159524; calls by dose curve; tested in HEK293T cells; further: read-out not given here; potency means the concentration at half of the fitted maximal effect; nearly all actives have a fitted effect of over 45% in size
# Numbers without * were called inactive; ? = inconclusive; . = not tested or not shown; + = active, no number; ! = not active in a repeat; [ ] = remark or other dose. The list is not random: actives were taken first. Their share in the collection is about 7.9%. On the % scale 0 is the no-effect control and ±100 the full control effect.
SMILES,HCV inh,HCMV inh,MARV entry inh,LASV entry inh,FMDV inh
Cc1cc(F)ccc1NC(=O)CCS(=O)(=O)c1cc2c(cc1C)NC(=O)CO2,.,-104.7*,.,5.6%[46.1 µM],-6.8%
CC1CCCCC1NC(=O)COC(=O)c1ccc2c(c1Cl)C(=O)c1ccccc1C2=O (centres undefined),25.1µM*,-74.3*,?,-12.9%,-18.8%
CC(=O)c1ccc(NC(=O)C(C)N2CCN(C/C=C/c3ccccc3)CC2)cc1 (centres undefined),?,15.5,-14.1%[14.2 µM],18.7%,?
N#CC(C(=O)C1CCCCC1)c1nc2ccccc2[nH]1 (centres undefined),10µM*,-99.1*,0.6%,-20.1%,.
COc1ccc(-c2nnc(N3CCC(C)CC3)c3ccccc23)cc1,-3.5%,-63.4*,-4.3%,-2.4%,0.0%
O=C(O)c1cccc(Nc2nc(-c3ccccc3)nc3ccccc23)c1,13.7%,21.0,?,10.1%,-1.7%
COc1ccc(CCn2c(C)c(C(C)=O)c(C(C)=O)c2C)cc1OC,23.4%,3.9,-1.1%,1.4%,-13.9%
CCCCN(CC)c1nc(-c2ccncc2)nc2ccccc12,5.62µM*,-94.7*,?,0.4%,25.1µM*
COc1ccccc1C(=O)Nc1nnc(S(=O)(=O)N2CCCCC2)s1,25.1%,-73.3*!,.,-15.1%[46.1 µM],11.3%
CN1CCN(c2ccc(S(=O)(=O)N3CCCCC3)cc2NC(=O)/C=C/c2ccc(Cl)c([N+](=O)[O-])c2)CC1,?,-79.8*,?,12.6µM*,?
CCCc1nn2cc(-c3ccc(C)c(C)c3)nc2s1,.,-62.0*,-7.8%[46.1 µM],13.9%[46.1 µM],-77.3%
COc1ccc(N(C(=O)c2ccco2)C(C(=O)NC2CCCCC2)c2cccs2)cc1OC (centres undefined),5.1%,-2.1,-3.1%,?,14.3%
Cc1cnc(C)c(-c2ccc(F)c3c2OC(CNC(=O)Cc2c(F)cccc2F)C3)n1 (centres undefined),.,.,.,.,-16.4%
O=C(N/N=C/c1ccc[nH]1)c1cccc(Br)c1,4.47µM*,?,?,?,21.2%
Cc1ccc(NC(=O)c2ccc(Cl)c(N3C(=O)C=CC3=O)c2)cc1,5.9%,-12.0,-1.4%,-9.1%,39.8µM*
Cc1[nH]n(-c2ncc(-c3ccccc3)s2)c(=O)c1C(c1ccc(Cl)cc1)C(C#N)C#N (centres undefined),0.5%,-1.6,14.0%,7.3%,20µM*
COc1cccc(C(=O)N2c3nc(-c4ccco4)nn3C3(CCCCC3)[C@@H]3CCCC[C@@H]32)c1,.,-64.2*,-6.8%[46.1 µM],6.0%[46.1 µM],-26.7%
COc1ccc(CCNC(=O)CSc2cn(Cc3cccc(C)c3)c3ccccc23)cc1OC,10µM*,24.5,?,?,0.0%
CCN(CC)S(=O)(=O)c1cccc(NC(=O)c2ccc(SC)cc2OC)c1,11.2µM*,?,-14.0%[46.1 µM],?,?
Cc1cc(N2CCN(c3ccccc3)CC2)n2ncnc2n1,9.8%,?,?,-4.7%,?
COCC(=O)Nc1cc(C(=O)N2CC3CC4CC(C3)CC2C4)c2c(c1)nc(-c1ccncc1)n2C,.,.,.,.,-3.5%
CCOC(=O)c1ccc(NC(=O)N2CCN(CCc3ccccc3)CC2)cc1,?,110.2,?,1.1%,8.3%
O=C1C(=Cc2cccs2)Oc2ccccc21,-2.7%,-69.4*,12.3%[46.1 µM],?,45.0%
CN(C)S(=O)(=O)c1cccc(C(=O)Nc2ccc(Cl)cn2)c1,-29.2%,-15.7,?,-17.5%,.
Cc1ccc(C(C)C)c(OCC(=O)Nc2ccc(N3CCOCC3)cc2N2CCOCC2)c1,31.6µM*,-24.1,?,-15.6%,0.0%
SMILES,HCV inh,HCMV inh,MARV entry inh,LASV entry inh,FMDV inh
COc1cccc(CN(C)CCCn2ccc(NC(=O)OCc3ccccc3)nc2=O)c1,?,-16.4,.,.,-20.4%
COc1ccc(C(=O)NC(c2ccc(Cl)cc2)c2cc(Cl)c3cccnc3c2O)cc1 (centres undefined),.,0.4,.,-21.2%[46.1 µM],-9.6%
COCCn1cnnc1SCC(=O)Nc1cccc(S(=O)(=O)N2CCCCCC2)c1,?,-19.1,12.2%,13.2%,3.3%
C(=N\Nc1nc(-c2ccccc2)cs1)/c1ccncc1,-29.9%,16.0,-19.2%[46.1 µM],?,35.7%
COC(=O)/C(C)=C\CC12OC(C)(C)C3CC(C=C4C(=O)c5c(OC)c6c(c(CC=C(C)C)c5OC431)OC(C)(CCC=C(C)C)C=C6)C2=O (centres undefined),.,.,.,.,31.6µM*
CC(C)=CCC/C(C)=C/CNC(=O)C[C@H]1C[C@H](C(=O)N(C(C)C)C(C)C)[C@@]2(C)c3[nH]c4ccc(Cl)cc4c3CCN2C1=O,-0.3%,7.1,.,.,?
COc1ccc(Nc2nc(Nc3ccc(OC)cc3OC)nc(N3CCN(C)CC3)n2)c(OC)c1,1µM*,14.4,?,?,?
Cc1cc(N)c2cc(NC(=O)/C=C/c3ccccc3Cl)ccc2n1,11.2µM*,.,.,.,?
O=C(CN1C(=O)c2cccnc2Oc2ccc(Cl)cc21)NCCCc1ccccc1,11.2µM*,-33.9,.,.,-29.4%
CCC(/C=C1\Sc2ccc(OC)cc2N1CC)=C\c1sc2ccc(OC)cc2[n+]1CCCS(=O)(=O)[O-],?,-20.9,?,?,17.8µM*
O=C(NC1CC1)C1=C[C@@H](C2CC2)C[C@@H](OCCCCO)O1,19.9%,-9.4,.,.,-7.4%
CCOC(=O)c1ccccc1NC(=O)c1ccc(F)cc1,-9.2%,14.1,3.4%,3.1%,-21.8%
CCCCNc1nc(Oc2ccc(OCC)nn2)nc(N2CCOCC2)n1,.,27.8,-6.5%[46.1 µM],8.7%[46.1 µM],3.9%
CSCc1ccc(C(=O)NC(C)c2cnn(-c3ccccn3)c2C)o1 (centres undefined),?,35.6,22.1%,-7.1%,20.3%
CSc1cccc(NC(=O)COc2ccccc2)c1,-8.5%,-80.0*,1.9%,19.2%,44.5%
COc1ccc(C(=O)COC(=O)c2cc([N+](=O)[O-])ccc2N2CCOCC2)c(OC)c1,1µM*,18.4,2.24µM*,-10.9%,-18.9%
CNc1nc2cnc(-c3ccc(OC)c(OC)c3)cc2n1Cc1ccccc1,.,-7.7,.,.,.
CN1CCSc2ccc(C(=O)Nc3ccc(Cl)cc3)cc21,-25.7%,24.5,?,-25.2%[46.1 µM],73.1%
CCN(CC(=O)NCc1cccs1)C(=O)CCCOc1ccccc1,0.5%,0.0,.,.,14.8%
COc1ccc(CN2CCOc3c(cc(-c4ccc(OC)nn4)cc3OC)C2)c(O)c1,.,.,.,.,8.6%
COc1ccc(-n2nc(C)c3c(C(F)(F)F)cc(-c4cccnc4)nc32)cc1,.,-72.6*,2.2%[46.1 µM],-5.0%[46.1 µM],-8.4%
Cc1ccc(-n2ncc(C(=O)NCCCN3CCCCC3)c2C2CCN(C(=O)OC(C)(C)C)CC2)cc1,.,+,.,?,-18.6%
CCS(=O)(=O)c1ccc(C(=O)Nc2cccc(Cl)c2)c(Cl)c1Cl,?,?,?,?,28.2µM*
Cc1cc(C(=O)COC(=O)CC2Sc3ccccc3NC2=O)c(C)n1-c1cccc(C(F)(F)F)c1 (centres undefined),?,?,1.2%,0.1%,12.4%
C=CCc1ccc(OCC(O)CN2CCN(c3ccccc3)CC2)c(OC)c1 (centres undefined),-29.7%,-61.8*,.,.,1.4%
CCC1CN(C(=O)N2CCC(C(=O)NCCc3ccccc3OC)CC2)c2ccccc2O1 (centres undefined),?,+,-21.3%[46.1 µM],-8.2%[46.1 µM],-17.9%
Cc1ccccc1Cn1c(CN2CCc3ccccc3C2)nc2c1c(=O)n(C)c(=O)n2C,?,0.3,?,?,.
O=C(Nc1cccc(Cl)c1)c1ccc2c(c1)OCCO2,-17.8%,96.5,?,?,?
